# Measured values taken from ChEMBL document CHEMBL4513216, “Probing the Open Global Health Chemical Diversity Library for Multistage-Active Starting Points for Next-Generation Antimalarials” (ACS Infect Dis, 2020).
# Hit rate of the full screen: of about 68,000 compounds, about 2,700 (4%) showed an effect of 50% or more. The sample holds strong results, similar compounds and a random draw of the others, so the mix is not that of the screen.
# Test system: Plasmodium berghei
# Assay: Screen against P. berghei liver stage (PbLuc), transformed with Luciferase, at 2uM
# Assay type: functional, HepG2
# Details: tested at 2 uM
row,Compound,INHIBITION [%]
1,CCC(C)n1cnc(S(=O)(=O)N(C)C)c1 (stereo unspecified),-15.03
2,COCCNS(=O)(=O)c1ccc(Cl)c(C(=O)N(C)Cc2sccc2C)c1,64.37
3,Cc1cn[nH]c1C1COCCN1C(=O)c1ccc2c(c1)CCCC2 (stereo unspecified),72.17
4,COc1ccccc1CN(C)C(=O)CN1CC(n2nc(C)cc2C)C1,18.15
5,Cn1cc(C(=O)CC2CCCN2C(=O)c2cccc3ncccc23)cn1 (stereo unspecified),51.19
6,Cc1cc(C)c2[nH]c(=O)c(CN3CCCC4(C3)CN(C)C(=O)O4)cc2c1 (stereo unspecified),15.08
7,COc1cc(C(=O)NC2COc3ccccc3C2)ccc1OCC(N)=O (stereo unspecified),-3.62
8,O=C(CNC(=O)Nc1c(F)cccc1Oc1ccccc1)NC1CC1,-40.7
9,OCC1(Cc2ccc(Cl)cc2)CCN(Cc2ccccc2O)CC1,-58.31
10,Cc1ccccc1CN1CCC(NCC2CNc3ccnn3C2)CC1 (stereo unspecified),-4.7
11,Cc1ccc(C(=O)N2CC(C(N)=O)O[C@H](C)C2)c(C)c1 (stereo partly specified),-3.25
12,CC(=O)N[C@@H]1CN(Cc2oc3ccccc3c2C)C[C@H]1c1ccc(C)o1,3.92
13,Cc1noc(C)c1CNC(=O)N(C)C1CCN(c2ccccc2)C1=O (stereo unspecified),-7.88
14,CC(=O)N1CCCC1C(=O)NCCOc1cccc(F)c1 (stereo unspecified),16.25
15,CCc1cnc(CN(C)C2CCN(CCS(C)(=O)=O)C2)o1 (stereo unspecified),-29.5
16,O=C(CCOCC(F)(F)F)N1CCCC(n2ccnc2)C1 (stereo unspecified),2.21
17,O=C(Cn1cc(C(=O)O)ccc1=O)Nc1cc(F)ccc1F,63.46
18,Cc1cnn(CC2CCCN2C(=O)c2ccc3[nH]nnc3c2)c1 (stereo unspecified),53.72
19,Cc1cc(CS(=O)(=O)NCC2CCCCC2)on1,10.22
20,Cc1ccc(C2COCCN2C(=O)c2ccc(C)s2)o1 (stereo unspecified),3.63
21,COCCN(Cc1cnn(C)c1)C(=O)C1COc2c(cccc2OC)C1 (stereo unspecified),72.05
22,CC(=O)N1CCO[C@@H]2CN(C(=O)NCc3ccccc3)CC[C@@H]2C1,11.79

row,Compound,INHIBITION [%]
1,O=C1CC(c2ccc(C(=O)O)cc2)c2ncn(-c3cccc(F)c3)c2N1 (stereo unspecified),-20.06
2,O=C(c1ccncc1)N1C[C@H]2CC[C@@H](C1)N(C(=O)N1CCOCC1)C2,-58.5
3,CCN(CC)c1nc2sc(C(=O)NCC(=O)OC)cc2s1,5.1
4,CN1CCC(c2n[nH]c(=O)n2-c2cccc(Cl)c2)CC1,-8.16
5,CCc1nc(CN2CCCN(C(=O)C3CCOC3)CC2)cs1 (stereo unspecified),56.03
6,O=C(O)c1ccn(-c2cccc(NC(=O)c3ccccc3Cl)c2)n1,23.43
7,CN(C)C(=O)CO[C@H]1CN(Cc2ccc(F)cc2)[C@@H]2CCCO[C@H]12,-84.27
8,COCC(O)CN(C)C(=O)NC1CCN(Cc2ccccn2)CC1 (stereo unspecified),54.85
9,CCc1nc(C2CCCN2C(=O)c2c[nH]c(C)n2)no1 (stereo unspecified),-72.93
10,COc1ccccc1-n1nc(CC(C)C)nc1Cc1nnc(N)s1,-28.44
11,O=C(NCCc1ccc(Cl)s1)N1CCS(=O)(=O)CC1,-13.46
12,Cc1oc(C(C)C)cc1C(=O)N1CCN(c2cnn(C)c(=O)c2)CC1,86.36
13,CCOCc1cncc2c1CCN(S(=O)(=O)c1ccc(C)cc1)C2,70.13
14,COCCNc1ccc(CC2CCCN(Cc3c[nH]cn3)C2)nn1 (stereo unspecified),-35.23
15,c1cnn(CC2CN(Cc3nc(C4CC4)no3)CCO2)c1 (stereo unspecified),9.41
16,O=C1CC2(CCSC2)C(=O)N1Cc1coc(-c2ccc(F)cc2)n1 (stereo unspecified),-12.34
17,Cc1cn2c(n1)CCC(NC(=O)CCn1cncn1)C2 (stereo unspecified),19.64
18,Cc1ccc(S(=O)(=O)NCCNC(=O)c2cncnc2C)cc1,55.25
19,Cc1csc(C2(NCc3csc(C4CC4)n3)CCCC2)n1,-9.69
20,O=C(c1ccco1)N1C2CCC(O)(CC2)C1CO (stereo unspecified),3.38
21,Cc1cnc2c(S(=O)(=O)NCC3CCOC3)cccc2c1 (stereo unspecified),1.61
22,O=C(Nc1ccc(F)cc1)C(c1ccccc1)N1CCOCC1 (stereo unspecified),71.1

row,Compound,INHIBITION [%]
1,Cc1cn2nc(N3CCCC3C(=O)N3CCN(C)CC3)sc2n1 (stereo unspecified),7.67
2,COCCN1C(=O)CCC12CCC(NCc1ccc(OC)cc1)CC2 (stereo unspecified),25.43
3,CSC(C)CCN(Cc1ccccn1)Cc1sccc1C (stereo unspecified),-22.06
4,Cc1noc(CN(C)C2CCCN(Cc3noc(C4CC4)n3)C2)n1 (stereo unspecified),-23.42
5,CCn1cnnc1C1CCN(C(=O)c2ccccc2F)CC1,-19.35
6,CCc1nccn1-c1cncc(C2CCN(C(=O)COC)CC2)n1,41.98
7,CCCS(=O)(=O)N1CCC(Nc2c(F)cc(C#N)cc2F)CC1,10.85
8,COC(=O)CCNC(=O)c1ccc(NC(=O)N(C)CC(C)(C)C)cc1,6.85
9,CNC(=O)c1cccc(C2CNCCN2C(=O)c2ccn(C)n2)c1 (stereo unspecified),24.56
10,Cc1nc(C(=O)N[C@H]2COC[C@@H]2N2CCCCC2)cs1,11.19
11,O=C(c1ccoc1)N1CCC2(C1)CN(c1ncccn1)C2,25.43
12,CCC(C)NC(=O)CCc1ccc(OCC(F)(F)F)c(OC)c1 (stereo unspecified),51.94
13,CC(C)S(=O)(=O)N1CCCC(c2nccn2Cc2cccnc2)C1 (stereo unspecified),-7.66
14,Cc1ccc([C@@H]2CN(S(=O)(=O)C(C)C)C[C@H]2N(C)C)cc1,4.47
15,c1cc(CN2CCC3(CC2)COC(COCC2CC2)C3)co1 (stereo unspecified),15.02
16,c1cnc(N2CCCC(NCc3ccc(-n4ccnc4)cc3)C2)nc1 (stereo unspecified),1.91
17,N[C@H]1CN(Cc2cnc(N3CCCC3)nc2)C[C@@H]1C1CC1,22.18
18,CSCCC(NC(N)=O)C(=O)NCc1ccc(-n2cccn2)cc1 (stereo unspecified),50.42
19,CCO[C@H]1CO[C@@]2(CCCN(S(=O)(=O)c3ccccc3)C2)C1,-89.74
20,O=C1NC2(CCN(Cc3ccc(F)cc3)CC2)CC1c1ccncc1 (stereo unspecified),-26.22
21,O=C(CN1CCC(C(=O)c2cc(F)ccc2F)CC1)NC1CCCC1,-21.84
22,CS(=O)(=O)Cc1ccc(C(=O)N2CCCC(n3cncn3)C2)o1 (stereo unspecified),12.7

row,Compound,INHIBITION [%]
1,COCc1nnc(C(=O)N(C)Cc2cnc3ccccn23)o1,80.13
2,CS(=O)(=O)N(Cc1ccon1)c1ccc2c(c1)OCO2,37.25
3,CCOc1ncccc1NC(=O)NC1CCN(S(C)(=O)=O)CC1,-68.26
4,Cn1cc(C(=O)NCCc2ccc(OC3CCCC3)cc2)ccc1=O,-25.78
5,Cc1cccc(=O)n1CCC(=O)N1CCC2(CC1)OCCCC2O (stereo unspecified),62.96
6,CS(=O)(=O)N1CCOCC12CCN(Cc1ccc(F)cc1)CC2,-12.74
7,COc1ccc2c(c1)CN(Cc1ccco1)C(=O)CCN2CC(C)(C)O,-35.52
8,Cc1noc(CNC(=O)[C@@H](C)NC(=O)OC(C)(C)C)n1,-29.78
9,CC(C)COCCC(=O)Nc1c(-c2ccc(F)cc2)ncn1C,60.43
10,Fc1cccc2ncnc(NCCCc3ccncc3)c12,54.3
11,Cc1nnc(SCCC(=O)N(C)Cc2c(F)cccc2Cl)[nH]1,21.97
12,Cc1cc(C)c2c(N(C)CC3COCCO3)ncnc2n1 (stereo unspecified),55.7
13,COCCc1noc(CN2CC(C)(c3ccccc3)CCC2=O)n1 (stereo unspecified),-12.84
14,Cc1ccc(C2NC(=O)c3cc(C(C)C)sc3N2)cc1 (stereo unspecified),46.98
15,O=C(c1ccoc1)N(Cc1ccncc1)C1CC1,-37.38
16,CCc1nnc2n1CCN(C(=O)c1ccc(C(F)(F)F)nc1C)C2,-41.59
17,N#Cc1ccc(CS(=O)(=O)NC(=O)c2ccc3c(c2)COC3)cc1,-14.32
18,COc1ccc(COCC(O)CNC(=O)c2ccc(C)c(F)c2)cc1 (stereo unspecified),-7.11
19,Cn1nc(C2CC2)c2c1NC(=O)CC2c1ccc(CN2CCCCC2)s1 (stereo unspecified),22.63
20,CCO[C@H]1CCN(S(=O)(=O)c2cn(C)cn2)[C@H]1Cc1ccccc1,-40.45
21,CCCn1cc(C(=O)NC(C)c2c(C)nn(CC)c2C)c(C)n1 (stereo unspecified),51.19
22,CCC1c2ccsc2CCN1C(=O)NCc1ccc(C)nc1 (stereo unspecified),11.09

row,Compound,INHIBITION [%]
1,O=C(Cn1nc(Br)nc1Br)N1CCCC1,-14.58
2,CCN(Cc1cccc(C(=O)Nc2c(C)cnn2C)c1)[C@H]1COC[C@@H]1O,20.36
3,COc1ccc(C2=CCN(C(=O)C3CCCN(C(N)=O)C3)CC2)cc1 (stereo unspecified),-11.91
4,Cc1ccc(Oc2ncccc2C(=O)N(C)CC2OCCO2)c(C)c1,23.53
5,c1ccc(-n2nnnc2NCc2ccc3c(c2)OCO3)cc1,-26.04
6,C[C@H]1C[C@@H]2CCN(C(=O)c3ccncc3)C[C@H]2O1,-15.25
7,Cc1nc(S(=O)(=O)N2CCc3[nH]nc(CCC(C)C)c3C2)cn1C,26.75
8,CS(=O)(=O)c1ccc(Cl)c(C(=O)NCCC2=CCCCC2)c1,6.92
9,CC(C)c1nn(C)c(N(C)C)c1CNCC(O)c1ccccc1F (stereo unspecified),78.51
10,CCn1cc(NC(=O)NCC(C)N(C)C)cn1 (stereo unspecified),-3.58
11,Cc1ccc(CNC(=O)NC2CCN(CC(F)F)CC2)cc1,-5.19
12,CC(=O)N1CCC(CCNC(C)Cc2ccc(F)cc2)CC1 (stereo unspecified),63.1
13,CC(NC(=O)c1cccc(CCC(C)(C)O)c1)c1nnc(N)s1 (stereo unspecified),18.84
14,COc1cccc(C2c3c(n[nH]c3C)N=C3COC(=O)C32)c1O (stereo unspecified),63.46
15,COc1c(CNC2CCCN(c3ncccn3)C2)c(C(C)C)nn1C (stereo unspecified),56.02
16,Cc1cnn(CC(C)Nc2nc(C)cc(N(C)C)n2)c1 (stereo unspecified),-28.68
17,CCc1ncncc1C(=O)NCCNC(=O)c1ccc(C)c(F)c1,-18.39
18,Cc1cnc(CN(C)C2CCN(CCCc3cnn(C)c3)C2)o1 (stereo unspecified),8.42
